HP1b binding inh – HTS for Inhibitors of HP1-beta Chromodomain Interactions with Methylated Histone Tails. Chromobox protein homolog 1 (Homo sapiens), P83916. AID 540317, 2011. AlphaScreen HP1-beta / biotin-H3K9me3 peptide binding. 0.56% of 390,000 active. Potency, µM (doses to about 114 µM), for the others: at the top dose activity change, negative = inhibition, actives largely listed as inhibitors; note: potency is the fitted concentration of half-maximal effect; nearly all actives have a fitted effect of over 70% in size
Target sequence (P83916 whole entry, looked up): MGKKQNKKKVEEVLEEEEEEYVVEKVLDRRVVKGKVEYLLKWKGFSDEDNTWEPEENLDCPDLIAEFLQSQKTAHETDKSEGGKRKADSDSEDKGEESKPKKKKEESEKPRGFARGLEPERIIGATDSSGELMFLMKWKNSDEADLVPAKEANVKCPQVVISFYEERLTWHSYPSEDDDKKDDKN
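HP1-beta protein (50 nM final) preincubated 30 min at room temperature with biotinylated H3(1-18)K9me3 peptide (50 nM) in PBS pH 7.4, 0.01% Tween-20, then compound added for 30 min. AlphaScreen streptavidin donor/nickel chelate acceptor beads (10 ug/mL final), 30 min dark, luminescence read.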
BAZ2B block – qHTS Assay for Inhibitors of BAZ2B | Bromodomain adjacent to zinc finger domain protein 2B (Homo sapiens), Q9UIF8 | AlphaScreen BAZ2B-H3K14Ac peptide displacement | Potency, µM (titrated, usually from 114 µM), without a hit: at the top dose activity change, negative = inhibition, usual class: inhibitors | 4.4% of 360,000 active | AID 504333, 2011; note: potency is the fitted concentration of half-maximal effect; % is set by controls: 0 for no effect and ±100 for the full control effect; nearly all actives have a fitted effect of over 60% in size
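Inhibition is scored as reduced AlphaScreen emission. The BAZ2B/b-H3(5-23)K14Ac complex (50 nM each) in PBS pH 7.4, 0.01% Tween-20 meets compound (up to 110 uM) for 30 min at RT before bead addition.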
G9a block – qHTS Assay for Inhibitors of Histone Lysine Methyltransferase G9a; Histone-lysine N-methyltransferase EHMT2 (Homo sapiens), Q96KQ7; G9a H3K9 monomethylation, AlphaScreen, 2 h; Potency, µM (highest dose often 102 µM), inactives show top-dose activity, negative = inhibition, most hits filed as inhibitors; 8.8% of 350,000 active; note: potency is the fitted concentration of half-maximal effect; % is set by controls: 0 for no effect and ±100 for the full control effect; nearly all actives have a fitted effect of over 75% in size
Target sequence (Q96KQ7 913-1193 limits assumed): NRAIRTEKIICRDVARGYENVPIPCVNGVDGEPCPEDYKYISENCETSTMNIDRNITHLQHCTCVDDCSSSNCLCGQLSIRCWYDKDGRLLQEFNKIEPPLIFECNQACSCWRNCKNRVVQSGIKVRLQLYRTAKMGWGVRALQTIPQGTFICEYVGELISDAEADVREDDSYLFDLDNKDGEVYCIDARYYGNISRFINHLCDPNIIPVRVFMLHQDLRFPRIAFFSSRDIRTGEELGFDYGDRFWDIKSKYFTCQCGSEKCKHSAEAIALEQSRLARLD
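G9a (20 nM) was preincubated 15 min with compound, then reacted 2 h at room temperature with 500 nM biotin-H3K9 peptide and 20 µM SAM. Monomethyl-H3K9 detected by AlphaScreen using anti-H3K9me1 antibody.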
JMJD2A Tudor inh – qHTS Assay for Inhibitors of JMJD2A-Tudor Domain; 4.4% of 390,000 active; AID 504339, 2011; Potency, µM (doses to about 114 µM), inactives show top-dose activity change, negative = inhibition, usual class: inhibitors; Lysine-specific demethylase 4A (Homo sapiens), O75164; AlphaScreen JMJD2A-Tudor / H3K4me3 peptide binding; note: potency is the fitted concentration of half-maximal effect; % is set by controls: 0 for no effect and ±100 for the full control effect; nearly all actives have a fitted effect of over 50% in size
Six1-Eya2 inh – qHTS Assay for Inhibitors of the Six1/Eya2 Interaction | AlphaScreen GST-Six1/His-Eya2 binding, biochemical; hits give low values | 0.56% of 360,000 active | activity change, % (test concentration not listed); in the data active = activity change below about -65%; inconclusive = mostly about -30% to -63%; note: % is set by controls: 0 for no effect and ±100 for the full control effect
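Compounds are tested against tagged Six1 and Eya2 proteins bridged by glutathione donor and nickel acceptor beads; after a one-hour incubation at 37 °C without light, AlphaScreen emission is recorded.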
CtBP-E1A blk – qHTS Assay for Inhibitors of the CtBP/E1A Interaction; CtBP / adenovirus E1A interaction (AlphaScreen); 0.49% of 340,000 active; AlphaScreen GST-E1A/His-CtBP binding, 1536-well; hits give low values; activity change, % (no concentration beside the values); in the data active = activity change below about -65%; inconclusive = mostly about -30% to -63%; note: % is set by controls: 0 for no effect and ±100 for the full control effect
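GST-E1A and His-tagged CtBP (125 nM each as 5X stock) were preincubated with pin-transferred compound for 2 h at 37 °C in the dark, then glutathione donor and nickel acceptor beads were added for 1 h before AlphaScreen reading.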
Active calls of the source: *; ? = inconclusive; nt = no result shown; ! = a repeat was not active; [ ] = another dose, or the depositor's remark. In the library only some 10% were active in any assay of this set; here they are far more common. Unless noted, calls come from the whole dose curve; as a rule, active = well fitted inhibition curve with a large enough effect; inconclusive = small, poorly fitted or top-dose-only effect; inactive = no such curve, though single readings can be large or run the other way.

SMILES	HP1b binding inh	BAZ2B block	G9a block	JMJD2A Tudor inh	Six1-Eya2 inh	CtBP-E1A blk
COc1cc(NS(=O)(=O)c2ccc(NC(=S)NC(=O)c3ccco3)cc2)ncn1	15.9%	-19.9%	50.1µM*	-3.4%	-13.7	3.2
Cc1cc(C)n(C(C)CC(=O)NCc2ccc(Cl)cc2)n1 (stereo not drawn)	-11.2%	-4.5%	10.6%[59 µM]	-21.3%	nt	nt
Cc1cccc(NC(=O)CNC(=O)c2cc(C3CC3)nn2-c2ccccc2)c1C	19.6%	-11.5%	50.1µM*	-18.6%	-1.0	7.2
C=CCOc1c(Br)cc(/C=N/Nc2ccc(C(=O)O)cc2)cc1OCC	2.0%	-5.3%	3.16µM*	-26.6%[57.1 µM]	?	-27.8
Cn1nnc(NC(=S)NC(=O)Cc2ccccc2)n1	79.4µM*	35.5µM*	2.82µM*	22.4µM*	4.8	2.8
O=C(C1CC1)N1CCN(c2ccc(O)cc2)CC1	?	-2.1%	25.1µM*	79.4µM*	12.5	1.6
CCOC(=O)c1cc(-c2ccc(C)o2)nn1CCC#N	6.2%	-38.7%	12.6µM*	-14.0%	-1.3	1.2
CCOc1ccc(NC(=O)NNC(=O)c2cc3ccccc3cc2O)cc1	38.1%	-14.5%	74.7%	-16.0%	-5.5	-8.0
O=C(CCl)Nc1cc(SCC(O)CO)cc([N+](=O)[O-])c1 (stereo not drawn)	45.7%	-36.3%	50.1µM*	-24.3%	2.1	2.1
Cc1cc(=O)[nH]c(N/N=C/c2cccs2)n1	28.4%	2.1%	-22.3%[59 µM]	?	-29.8	?
CCc1[nH]c(=O)[nH]c1C(C)S(=O)(=O)c1ccc(C)cc1 (stereo not drawn)	?	-19.0%	1.58µM*	-26.8%	-0.1	8.5
Cc1ccc(-n2[nH]c(C)c(C=Nc3ccc(S(=O)(=O)N4CCOCC4)cc3)c2=O)c(C)c1	nt	-8.5%	-4.9%[59 µM]	nt	nt	nt
CC(=O)N1CCN(c2ccc(NCc3ccc(Br)o3)cc2)CC1	-7.5%	?	3.2%[0.501 µM]	?	nt	nt
COc1ccc(C2c3[nH]c4ccccc4c3CCN2C(=O)c2ccc(=O)n(C)n2)c(F)c1 (stereo not drawn)	16.5%	?	nt	?	-4.6	0.0
CCC(=O)Nc1nc2nc(C)cc(=O)n2[nH]1	4.8%	56.2µM*	-19.8%[59 µM]	31.6µM*	11.3	-1.2
CC(C)n1cc(/C=N/Nc2ccc(C(=O)O)cc2)c2ccccc21	0.6%	-35.3%	44.7µM*	-31.0%	-7.5	-3.3
COc1cc(-c2nnc(-c3cc(OC)c(OC)c(OC)c3)o2)cc(OC)c1OC	40.9%	-3.5%	-12.0%[59 µM]	-6.1%	-4.9	-1.5
O=C(Cn1c(=O)oc2cc(S(=O)(=O)NCc3ccccc3)ccc21)N(CCO)Cc1ccccc1	-4.3%	0.7%	9.4%[59 µM]	-15.1%	nt	nt
CCOc1cc2nc(-c3ccc(OC)c(OC)c3)nc(N3CCOCC3)c2cc1OC	8.2%	56.2µM*	-7.2%[2.33 µM]	-25.7%	-18.8	-17.9
COC(=O)/C=C/c1cc(O)ccc1O	nt	nt	2.82µM*	nt	nt	nt
CC(=O)OCC(NC(=O)C1CCCN1C(=O)OC(C)(C)C)C1OC(n2ccc(=O)[nH]c2=O)C(OC(C)=O)C1OC(C)=O (stereo not drawn)	6.1%	nt	nt	-9.0%	nt	nt
Cc1nc(C)c(C(=O)N/N=C/c2cc(Br)ccc2O)s1	43.1%	?	54.8%[59 µM]	?	?	-83.9*
COCCn1nnnc1C(C(C)C)N1CCOCC1 (stereo not drawn)	18.0%	-3.4%	79.4µM*	-23.0%	6.8	5.2
O=C(CN1CCN(c2ccccn2)CC1)N(c1ccccc1)c1ccc2ccccc2c1	-36.0%	?	50.1µM*	-19.1%[11.4 µM]	-9.0	-1.9
COc1ccc(CC(=O)NCCc2sc(-c3cccc(F)c3)nc2C)cc1	21.1%[57 µM]	3.9%	-6.0%[59 µM]	2.6%	nt	nt
SMILES	HP1b binding inh	BAZ2B block	G9a block	JMJD2A Tudor inh	Six1-Eya2 inh	CtBP-E1A blk
Cc1cc(NC(=O)c2cccc(Oc3ccccc3)c2)n[nH]1	39.3%	?	-37.4%	-23.8%	-0.3	0.3
CCS(=O)c1scc(-c2ccc(Cl)cc2)c1C#N (stereo not drawn)	26.8%	2.1%	50.1µM*	-3.0%	2.4	nt
Cc1ccn2c(=O)nc(SCC(=O)NC3CCCC3)nc2c1	24.1%	-29.1%	-7.9%	-22.8%	-5.6	-18.2
COc1ccc(OC)c2sc(NC(=O)C(C)C)nc12	14.2%	-8.6%	-41.8%[59 µM]	-13.9%	0.1	-4.1
CN(C)C(=O)CSc1nnc(-c2cccs2)n1-c1ccccc1	13.7%	-18.6%	-3.9%	2.8%	-0.2	0.8
CCOC(=O)C(=CNNc1cccc(Cl)c1)C(=O)OCC	?	-8.1%	3.55µM*	79.4µM*	4.4	0.0
CCOc1ccc(OCC(=O)Nc2cc3c(cc2C(=O)O)OCCCO3)cc1	36.0%	1.8%	14.1µM*	-16.7%	3.5	0.4
Cc1ccc(C(=O)/C=C/c2ccc(-c3ccc(C)cc3)o2)cc1	-24.6%	-34.2%	?	79.4µM*	18.8	18.7
Cc1ccc2nc(COc3ccccc3NC(=O)c3ccc(F)cc3)cc(=O)n2c1	18.4%[57 µM]	2.7%	5.3%[59 µM]	-11.7%	nt	nt
COc1ccc(C2CC(c3ccc4ccccc4c3)=NN2C(=O)COC(=O)C2CCC(=O)N2)cc1 (stereo not drawn)	-1.4%	35.5µM*	?	?	-27.3	-4.8
O=C(N/N=C/c1ccccc1O)c1cc(=O)[nH]c2ccccc12	nt	50.1µM*	1.2%[59 µM]	nt	nt	nt
Cc1ccc2occ(CC(=O)Nc3ccc(S(=O)(=O)N4CCC(C)CC4)cc3)c2c1	10.7%	-13.1%	?	-27.8%	nt	nt
COc1ccccc1NS(=O)(=O)c1cc(C(=O)NCc2ccco2)ccc1C	7.0%	-30.7%	-42.2%[59 µM]	50.1µM*	-1.5	-2.5
CCC(C)NC(=O)CCCc1nnc2n(CC(C)C)c(=O)c3sccc3n12 (stereo not drawn)	18.1%	-37.3%	-5.0%[59 µM]	-2.2%	nt	nt
NCCC(=O)Nc1cccc(-c2nn3c(=O)cc(N4CCNCC4)nc3s2)c1	nt	nt	nt	-28.6%	nt	nt
COCCSc1ccccc1C(=O)Nc1ccncc1	11.0%	1.9%	?	-0.6%	6.2	4.2
Cn1c(N)c(C#N)c2c(c1=S)COC(C)(C)C2	12.1%	1.6%	-16.0%	-10.9%	7.9	-25.6
O=C(CN1CCCc2ccccc21)NC(=O)NCc1ccccc1	20.8%	1.5%	-5.3%[12.7 µM]	-12.7%	-14.9	-4.1
CN(C)C1C(=O)C(C(N)=O)C(=O)C2(O)C(=O)C3C(=O)c4c(O)ccc(Cl)c4C(O)C3CC12 (stereo not drawn)	nt	nt	15.8µM*	nt	nt	nt
